This note sets out measurements from PubChem BioAssay (Tox21).

Each structure is given as a SMILES string. Inconclusive results are not listed. Where a call stands in place of a potency, no number is given. Calls of active or inactive are those of the source. Calls follow the shape of the dose curve; as a rule, active = well fitted cell-killing curve with a large enough effect in the repeat runs; inconclusive = weak or mixed curves, or effect the other way; inactive = flat fitted curve, though single readings scatter.

This assay can be described thus: qHTS assay to identify small molecule antagonists of the estrogen receptor alpha (ER-alpha) signaling pathway using the BG1 cell line in the presence of 0.1 nM 17-beta-estradiol - cell viability counter screen (AID 1259241). Also: nearly all actives have a fitted effect of over 40% in size. To be noted: VM7Luc4E2 (BG1) viability, CellTiter-Fluor protease, 22 h, 0.1 nM estradiol agonist added; series mostly up to 92.4 µM. An excerpt:
National Center for Advancing Translational Sciences [NCATS]
NIH Chemical Genomics Center [NCGC]
U.S. Environmental Protection Agency [EPA]
National Institutes of Environmental Health Sciences [NIEHS]
National Toxicology Program [NTP]
U.S. Food and Drug Administration [FDA]
Estrogen receptor (ER), a member of the nuclear hormone receptor plays an important role in development, metabolic homeostasis and reproduction. Two subtypes of ER, ER-alpha and ER-beta, have similar expression patterns with some uniqueness in both types. Endocrine disrupting chemicals (EDCs) and their interactions with steroid hormone receptors like ER causes disruption of normal endocrine function. Therefore, it is important to understand the effect of environmental chemicals in ER signaling pathway. For identifying ER antagonists, VM7Luc4E2 cell line was used to screen against Tox21 compound libraries.
VM7Luc4E2 cell line (provided by Denison MS, University of California) endogenously express full-length ER-alpha and is stably transfected with a plasmid containing four estrogen responsive elements (ERE) upstream of a luciferase reporter gene. The current screening for identification of ER-alpha inhibitors against Tox21 compound libraries used lower concentration (0.1 nM) of 17beta-Estradiol as a stimulator. The cytotoxicity of the Tox21 compound libraries against VM7Luc4E2 cell line was tested by measuring live-cell protease activity using CellTiter-Fluor assay in the same wells.
Tox21 Assay Protocol Summary:
VM7Luc4E2 cells were cultured in phenol red free assay medium containing 10% charcoal stripped FBS for 5 days prior to the assay. The cells were dispensed at 4,000 cells/well in 4 uL of assay medium into white wall/solid-bottom 1536-well plates (Corning Life Sciences, Corning, NY) using a Multidrop Combi (ThermoFisher Scientific, Waltham, MA) dispenser. After the assay plates were incubated at 37C and 5% CO2 for 24 hr, 23 nL of compounds dissolved in DMSO, positive controls or DMSO only was transferred to the assay plates by a Pintool station (Kalypsys, San Diego, CA). The transfer of compounds was followed by the addition of 1 uL of 0.1 nM (final concentration) agonist (17beta-Estradiol)/assay medium using a Flying Reagent Dispenser (FRD, Aurora Discovery, San Diego, CA). The plates were incubated at 37C and 5% CO2 for 22 hr. For cytotoxicity assay, 1 uL of CellTiter-Fluor reagent (Promega Corporation, Madison, WI) was added to each well using the FRD and after 30 min incubation at 37C and 5% CO2, The fluorescence intensity was measured using ViewLux plate reader (PerkinElmer, Shelton, CT).
As to `Cc1ccncc1`, the Potency result is “inactive”.

Consider `CC(=O)Nc1ccc(CC(=O)O)cc1`, for which the Potency result is “inactive”.

For `O=[N+]([O-])c1ccccc1C(F)(F)F`, the Potency entry is “inactive”.

For `NCCNCCNCCN`, the Potency entry was “inactive”.

As to `O=C1OC(=O)c2c(Cl)c(Cl)c(Cl)c(Cl)c21`, the Potency entry was “inactive”.

On to `CN=C(NC#N)NCCSCc1nc[nH]c1C`, for which the Potency result was “inactive”.

`COc1c2ccoc2cc2oc(=O)ccc12`: the Potency entry was “inactive”.

Consider `CC(=O)C(C)C`, for which the Potency result was “inactive”.

As for `O=[N+]([O-])c1cc(C(F)(F)F)ccc1Cl`, the Potency result is “inactive”.

With `O=C(NCC1CCCCN1)c1cc(OCC(F)(F)F)ccc1OCC(F)(F)F` (stereo not given), the Potency result was “inactive”.

Take `OCCOCCOCCOCCOCCO`: the Potency result is “inactive”.

Turning to `Cc1ccccc1Cl`, the Potency entry was “inactive”.

For `Cc1cc(C)c(O)c(C)c1`, the Potency entry is “inactive”.

On to `COC(=O)OC`, for which the Potency result is “inactive”.

For the molecule `CC(CN1c2ccccc2Sc2ccccc21)N(C)C` (stereo not given), the Potency entry was “inactive”.

`CCCCC(CC)COC(=O)c1ccc(C(=O)OCC(CC)CCCC)cc1` (stereo not given): the Potency result was “inactive”.

In the case of `C[n+]1ccn(CCO)c1`, the Potency result is “inactive”.

Take `OB(O)O`: the Potency entry is “inactive”.

Consider `Cc1cc(C)cc(O)c1`, for which the Potency result is “inactive”.

In the case of `O=C(c1ccccc1)c1ccc(O)c(O)c1O`, the Potency result is “inactive”.

For the molecule `CCCOC(=O)NCCCN(C)C`, the Potency result was “inactive”.

With `C=C(C)CC(C)(C)C`, the Potency entry is “inactive”.

As for `CC(C)(CO)CO`, the Potency entry was “inactive”.

Consider `O=C1O[C@H]([C@H](O)CO)C(O)=C1O`, for which the Potency entry was “inactive”.

For the molecule `COc1ccccc1[N+](=O)[O-]`, the Potency entry is “inactive”.

As to `Nc1cccc(C(F)(F)F)c1`, the Potency result was “inactive”.

With `CCCN(CCC)C(=O)SCC`, the Potency result is “inactive”.

As for `C=CC(=O)NCOCCCC`, the Potency entry is “inactive”.

With `CC(C)=CCC/C(C)=C/C=O`, the Potency result was “inactive”.

Regarding `CN1Cc2c(N)cccc2C(c2ccccc2)C1` (stereo not given), the Potency entry is “inactive”.

On to `CCCCCCCCC(=O)O`, for which the Potency result was “inactive”.

With `Nc1nc(N)c2nc(-c3ccccc3)c(N)nc2n1`, the Potency result was “inactive”.

Regarding `NC(N)=S`, the Potency entry is “inactive”.

As to `O=C1CCCCCCCCCCC1`, the Potency result is “inactive”.

On to `NC(=O)NC(N)=O`, for which the Potency entry is “inactive”.

As to `CC[N+](CC)(CC(=O)Nc1c(C)cccc1C)Cc1ccccc1`, the Potency result was “inactive”.

With `CN1CCCC1=O`, the Potency entry was “inactive”.

With `O=c1c(O)c(-c2ccc(O)c(O)c2)oc2cc(O)cc(O)c12`, the Potency result is “inactive”.

On to `O=C(O)Cc1c[nH]c2ccccc12`, for which the Potency result was “inactive”.

Regarding `CC(=O)CC(=O)N(C)C`, the Potency entry was “inactive”.
